Measurements published in PubChem BioAssay (NCATS).
A number with no mark means an inactive call. Where a call stands in place of a potency, no number is given. Activity calls are given as the source filed them. Calls follow the shape of the dose curve; as a rule, active = well fitted inhibition curve with a large enough effect; inconclusive = small, poorly fitted or top-dose-only effect; inactive = flat fitted curve, though single readings scatter.

The compounds below were run on Nanoluciferase (engineered Oplophorus gracilirostris luciferase) (assay: Primary Nanoluciferase (NLuc) qHTS assay for identification of artifact compounds. (AID 1845222)). Settings: NLuc-conditioned medium, Nano-Glo luminescence, 5 min; series mostly up to 54.1 µM.
Method in brief: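 Luminescence read-out of secreted NLuc in S16 cell conditioned medium (1:55); compounds tested with 15 min RT preincubation, then Nano-Glo substrate 1:100, 5 min. % inhibition vs no-enzyme and DMSO controls, 4-parameter Hill fit.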

| Structure (SMILES) | Potency | activity, negative = inhibition |
| --- | --- | --- |
| O=C(Nc1cc(-c2ccccc2)nn1-c1ccccc1)c1ccc([N+](=O)[O-])cc1 | inactive |  |
| O=C(N[C@@H]1CC[C@@H](c2cccc(F)c2F)CN(CC(F)(F)F)C1=O)N1CCC(n2c(=O)[nH]c3ncccc32)CC1 | inactive |  |
| CC/C=C\CC1C(CC(=O)O)CCC1OC1OC(CO)C(O)C(O)C1O (configuration not stated) | inactive |  |
| COc1cc(O)c2c(c1)C1(OC2=O)C(C)=CC(=O)C1O (configuration not stated) | inactive |  |
| OC[C@H]1O[C@@H](OCc2ccccc2)[C@H](O[C@@H]2OC[C@@H](O)[C@H](O)[C@H]2O)[C@@H](O)[C@@H]1O | inactive |  |
| C[C@H]1CC(=O)C2=C(C1)C(O)C(O)[C@@]1(O)[C@H]2C(=O)c2cccc(O)c2[C@@H]1O (some centres not stated) | inactive |  |
| CC1(C)CC[C@]2(C(=O)O[C@@H]3O[C@H](CO)[C@@H](O)[C@H](O)[C@H]3O)CC[C@]3(C)C(=CCC4[C@@]5(C)C[C@H](O)[C@H](O[C@@H]6OC[C@@H](O)[C@H](O)[C@H]6O)[C@@](C)(CO)C5CC[C@]43C)C2C1 (some centres not stated) |  | 3.66% [at 11.6 µM] |
| COc1cc(Nc2nc3ccccc3nc2NS(=O)(=O)c2cccc(NC(=O)c3ccc(C)c(OC)c3)c2)cc(OC)c1 | inactive |  |
| C=C1CC23CC1CCC2C12OC(=O)C(C)(C(O)C(O)C1O)C2C3C(=O)O (configuration not stated) | inactive |  |
| COc1ccc(C(=O)CC(=O)O)c2c1C=CC(C)(C)O2 | inactive |  |
| O=C(Nc1ccc(N2CCC(C(=O)N3CCOCC3)CC2)cc1)c1cnc(Oc2ccccc2)nc1 | inactive |  |
| O=C(C[C@@H]1C(C(=O)O)=CO[C@@H](O[C@@H]2O[C@H](CO)[C@@H](O)[C@H](O)[C@H]2O)/C1=C\CO)OCCc1ccc(O)c(O)c1 | inactive |  |
| C[C@@H]1O[C@@H](OC[C@H]2O[C@@H](OCc3ccccc3)[C@H](O)[C@@H](O)[C@@H]2O)[C@H](O)[C@H](O)[C@H]1O | inactive |  |
| CC1=CC(=O)CC(C)(C)C1/C=C/C(C)OC1OC(COC2OCC(O)C(O)C2O)C(O)C(O)C1O (configuration not stated) | inactive |  |
| O=[N+]([O-])c1cc(Cl)ccc1S(=O)(=O)N1CCN(Cc2ccccc2)CC1 | inactive |  |
| CCC(=O)N1CCc2cc(OC)c(O)cc2C1 | inactive |  |
| Cc1c(C)c(NCC(=O)N(C)C2CCN(Cc3ccc(C(N)=O)cc3)CC2)c(C)c(C)c1N | inactive |  |
| CC1(C)CCC2(C(=O)O)CCC3(C)C(=CCC4C5(C)CCC(O)C(C)(CO)C5C(O)CC43C)C2C1 (configuration not stated) | inactive |  |
| C/C(=C/CO)CC[C@H]1[C@]2(C)C[C@H](O)CC(C)(C)[C@H]2CC[C@]1(C)O | inactive |  |
| COc1cc(/C=C/CO[C@@H]2O[C@H](CO)[C@@H](O)[C@H](O)[C@H]2O)cc(OC)c1O[C@@H]1O[C@H](CO)[C@@H](O)[C@H](O)[C@H]1O | inactive |  |
| O=C(c1ccc(Cl)c([N+](=O)[O-])c1)N1CCN(c2ccccc2F)CC1 | inactive |  |
| COc1c(C)c(OCC(O)C(C)(C)O)cc2c1CNC2=O (configuration not stated) | inactive |  |
| O=C(/C=C/c1ccc(O)c(O)c1)O[C@H]1[C@H](OC2CCCCC2O)O[C@H](CO)[C@@H](O)[C@@H]1O (some centres not stated) | inactive |  |
| CC12CC(O)C(O)C=C1c1cc(O)cc(O)c1C(=O)O2 (configuration not stated) | inactive |  |
| CC(=O)c1ccc(O[C@@H]2O[C@H](CO[C@@H]3OC[C@@H](O)[C@H](O)[C@H]3O)[C@@H](O)[C@H](O)[C@H]2O)cc1 | inactive |  |
| OC[C@@]1(O)CO[C@H](OC[C@H]2O[C@@H](OCCc3ccccc3)[C@H](O)[C@@H](O)[C@@H]2O)[C@@H]1O | inactive |  |
| COc1c(O)cc2c(c1O)C(=O)O[C@H](C)[C@H]2O | inactive |  |
